# Assay results: PubChem BioAssay AID1159580 (chemical genetic matrix, 2015)
# Hit rate of the full screen: of about 5,500 compounds, about 2,000 (36%) were called active. Roughly 18% stayed inconclusive and do not appear here. Some of the results follow. A number with no mark means an inactive call. Cut-off read from the data, not from the text of the source: active = normalized growth mostly below about 0.91 (no sharp cut-off); inconclusive = no clear call, values can overlap the other calls; inactive = mostly above about 0.92.
# Experiment: chemical genetic growth profiling, strain panel (AID 1159580);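 note: tested at 20 µM; growth read once vehicle control cultures reached saturation at 30 °C; 1 = growth at the plate median or of vehicle wells; lower values mean less growth of the strain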
# Conditions: S. cerevisiae deletion strains, growth OD
# [1] = locus YAL013W, strain DEP1, hits give low values
# [2] = locus YBR229C, strain ROT2, hits give low values
# [3] = locus YCL061C, strain MRC1, hits give low values
# [4] = locus YDL101C, strain DUN1, hits give low values
# [5] = locus YDL134C, strain PPH21, hits give low values
# [6] = locus YDR150W, strain NUM1, hits give low values
# [7] = locus YEL061C, strain CIN8, hits give low values
# [8] = locus YGR078C, strain PAC10, hits give low values
# [9] = locus YHR030C, strain SLT2, hits give low values
# [10] = locus YHR087W, strain rtc3, hits give low values
# [11] = locus YJL187C, strain SWE1, hits give low values
# [12] = locus YJR043C, strain POL32, hits give low values
# [13] = locus YJR075W, strain HOC1, hits give low values
# [14] = locus YLR039C, strain RIC1, hits give low values
# [15] = locus YLR058C, strain SHM2 (second series), hits give low values
# [16] = locus YLR085C, strain ARP6, hits give low values
# [17] = locus YLR262C, strain YPT6, hits give low values
# [18] = locus YML094W, strain GIM5, hits give low values
# [19] = locus YMR219W, strain ESC1, hits give low values
# [20] = locus YMR263W, strain SAP30, hits give low values
# [21] = locus YMR307W, strain GAS1, hits give low values
# [22] = locus YNL153C, strain GIM3, hits give low values
# [23] = locus YNL298W, strain CLA4 (second series), hits give low values
# [24] = locus YNL322C, strain KRE1, hits give low values
# [25] = locus YNR030W, strain Alg12, hits give low values
# [26] = locus YOL006C, strain TOP1, hits give low values
# [27] = locus YPL055C, strain LGE1, hits give low values
# [28] = locus YPL241C, strain CIN2, hits give low values
# [29] = locus YPR135W, strain CTF4, hits give low values
# [30] = locus YKL190W, strain CNB1, hits give low values
smiles,measurement,setting,value
CCOC(=O)/C(C#N)=C/Nc1ccc2c(c1)OCO2,normalized growth,[1],0.992
same,normalized growth,[2],0.985
same,normalized growth,[3],1.01
same,normalized growth,[4],1.07
same,normalized growth,[5],0.963
same,normalized growth,[6],1
same,normalized growth,[7],0.989
same,normalized growth,[8],0.98
same,normalized growth,[9],0.4 (active)
same,normalized growth,[10],0.986
same,normalized growth,[11],0.982
same,normalized growth,[12],0.989
same,normalized growth,[13],0.889 (active)
same,normalized growth,[14],0.795
same,normalized growth,[15],0.971
same,normalized growth,[16],0.772 (active)
same,normalized growth,[17],0.816 (active)
same,normalized growth,[18],1.03
same,normalized growth,[19],0.981
same,normalized growth,[20],0.96
same,normalized growth,[21],0.884
same,normalized growth,[22],1.02
same,normalized growth,[23],0.905
same,normalized growth,[24],0.97
same,normalized growth,[25],0.946
same,normalized growth,[26],0.804
same,normalized growth,[27],0.976
same,normalized growth,[28],0.966
same,normalized growth,[29],0.786
Cc1ccc(Cl)cc1NC(=S)N(CCC#N)/N=C\c1ccc2c(c1)OCO2,normalized growth,[1],0.997
same,normalized growth,[2],1
same,normalized growth,[4],1
same,normalized growth,[6],1.02
same,normalized growth,[7],1
same,normalized growth,[8],0.991
same,normalized growth,[9],0.953
same,normalized growth,[10],0.995
same,normalized growth,[11],0.995
same,normalized growth,[12],1
same,normalized growth,[13],1.02
same,normalized growth,[30],0.98
same,normalized growth,[14],0.936
same,normalized growth,[15],1.01
same,normalized growth,[16],0.925
same,normalized growth,[17],0.973
same,normalized growth,[18],0.975
same,normalized growth,[19],1
same,normalized growth,[20],1.03
same,normalized growth,[21],0.853
same,normalized growth,[22],1.02
same,normalized growth,[23],0.981
same,normalized growth,[24],0.989
same,normalized growth,[25],0.974
same,normalized growth,[26],0.998
same,normalized growth,[27],1.04
same,normalized growth,[28],0.985
same,normalized growth,[29],1.1
Cc1ccc(S(=O)(=O)N2CCC(N)=N2)cc1,normalized growth,[1],1.03
same,normalized growth,[2],0.954
same,normalized growth,[3],1.03
same,normalized growth,[4],1.05
same,normalized growth,[5],0.984
same,normalized growth,[6],1.02
same,normalized growth,[7],0.997
same,normalized growth,[8],1.02
same,normalized growth,[9],1.1
same,normalized growth,[10],1.01
same,normalized growth,[11],0.999
same,normalized growth,[12],1.05
same,normalized growth,[13],1.02
same,normalized growth,[30],1
same,normalized growth,[14],1
same,normalized growth,[15],0.992
same,normalized growth,[16],1.02
same,normalized growth,[17],0.99
same,normalized growth,[18],1
same,normalized growth,[19],0.995
same,normalized growth,[20],1.02
same,normalized growth,[21],0.997
same,normalized growth,"locus YNL128W, strain TEP1, hits give low values",1.01
same,normalized growth,[22],1.02
same,normalized growth,[23],1.04
same,normalized growth,[24],1
same,normalized growth,[25],0.992
same,normalized growth,[27],1
same,normalized growth,[28],1
same,normalized growth,[29],1.08
CC(C)(C)NCC(O)COc1cccc2c1CCCC2=O (configuration not stated),normalized growth,"locus YAL021C, strain ccr4, hits give low values",0.97
same,normalized growth,"locus YAL026C, strain drs2, hits give low values",0.976
same,normalized growth,"locus YAL030W, strain snc1, hits give low values",0.985
same,normalized growth,"locus YBL061C, strain skt5, hits give low values",0.981
same,normalized growth,"locus YBR009C, strain hhf1, hits give low values",1
same,normalized growth,"locus YBR023C, strain chs3, hits give low values",0.983
same,normalized growth,"locus YBR171W, strain sec66, hits give low values",0.934
same,normalized growth,"locus YBR231C, strain swc5, hits give low values",0.98
same,normalized growth,"locus YBR279W, strain paf1, hits give low values",0.979
same,normalized growth,"locus YCL011C, strain gbp2, hits give low values",0.992
same,normalized growth,"locus YCL016C, strain dcc1, hits give low values",1.02
same,normalized growth,[3],0.957
same,normalized growth,"locus YCL069W, strain vba3, hits give low values",0.952
same,normalized growth,"locus YCR088W, strain abp1, hits give low values",0.981
same,normalized growth,"locus YDL005C, strain med2, hits give low values",0.987
same,normalized growth,"locus YDL040C, strain nat1, hits give low values",0.978
same,normalized growth,"locus YDR001C, strain nth1, hits give low values",0.976
same,normalized growth,"locus YDR069C, strain doa4, hits give low values",0.987
same,normalized growth,"locus YDR137W, strain rgp1, hits give low values",0.983
same,normalized growth,"locus YDR159W, strain sac3, hits give low values",0.967
same,normalized growth,"locus YDR195W, strain ref2",0.966
same,normalized growth,"locus YDR297W, strain sur2, hits give low values",0.981
same,normalized growth,"locus YDR334W, strain swr1, hits give low values",0.937
same,normalized growth,"locus YDR335W, strain msn5, hits give low values",0.989
same,normalized growth,"locus YDR392W, strain spt3, hits give low values",0.992
same,normalized growth,"locus YEL003W, strain gim4, hits give low values",0.994
same,normalized growth,"locus YEL037C, strain rad23, hits give low values",0.973
same,normalized growth,"locus YEL061C, strain CIN8 (second series), hits give low values",0.961
same,normalized growth,"locus YER015W, strain faa2, hits give low values",0.981
same,normalized growth,"locus YER016W, strain bim1, hits give low values",1.01
same,normalized growth,"locus YER111C, strain swi4, hits give low values",0.982
same,normalized growth,"locus YER155C, strain BEM2 (second series), hits give low values",0.986
same,normalized growth,"locus YFR010W, strain ubp6, hits give low values",0.95
same,normalized growth,"locus YGL167C, strain pmr1, hits give low values",0.984
same,normalized growth,"locus YGL173C, strain kem1, hits give low values",0.977
same,normalized growth,"locus YGL227W, strain vid30, hits give low values",0.964
same,normalized growth,"locus YGL240W, strain doc1, hits give low values",0.984
same,normalized growth,"locus YGL253W, strain hxk2, hits give low values",0.99
same,normalized growth,"locus YHR013C, strain ard1, hits give low values",0.988
same,normalized growth,"locus YHR027C, strain rpn1, hits give low values",0.996
same,normalized growth,[9],0.954
same,normalized growth,"locus YHR079C, strain IRE1, hits give low values",0.954
same,normalized growth,"locus YHR142W, strain chs7, hits give low values",0.986
same,normalized growth,"locus YJL092W, strain hpr5, hits give low values",0.99
same,normalized growth,"locus YJL095W, strain BCK1 (second series), hits give low values",0.988
same,normalized growth,"locus YJL095W, strain BCK1, hits give low values",0.98
same,normalized growth,"locus YJL115W, strain asf1, hits give low values",0.959
same,normalized growth,"locus YJL129C, strain trk1, hits give low values",0.97
same,normalized growth,"locus YJL154C, strain vps35, hits give low values",0.981
same,normalized growth,"locus YJL164C, strain tpk1, hits give low values",1
same,normalized growth,"locus YJL166W, strain qcr8, hits give low values",0.976
same,normalized growth,[11],0.989
same,normalized growth,"locus YJR066W, strain TOR1, hits give low values",0.943
same,normalized growth,"locus YKL160W, strain elf1, hits give low values",1.01
same,normalized growth,"locus YKR026C, strain gcn3, hits give low values",0.983
same,normalized growth,"locus YKR091W, strain srl3, hits give low values",0.986
same,normalized growth,"locus YLL001W, strain dnm1, hits give low values",0.985
same,normalized growth,"locus YLL026W, hits give low values",0.993
same,normalized growth,"locus YLL041C, strain sdh2, hits give low values",1.01
same,normalized growth,"locus YLR027C, strain aat2, hits give low values",1.01
same,normalized growth,"locus YLR113W, strain HOG1, hits give low values",1.01
same,normalized growth,"locus YLR221C, strain rsa3, hits give low values",0.999
same,normalized growth,"locus YLR258W, strain gsy2, hits give low values",0.969
same,normalized growth,"locus YLR262C, strain YPT6 (second series), hits give low values",0.971
same,normalized growth,"locus YLR320W, strain mms22, hits give low values",0.965
same,normalized growth,"locus YLR342W, strain FKS1, hits give low values",0.992
same,normalized growth,"locus YLR357W, strain rsc2, hits give low values",0.991
same,normalized growth,"locus YLR370C, strain arc18, hits give low values",0.984
same,normalized growth,"locus YLR384C, strain iki3, hits give low values",0.973
same,normalized growth,"locus YML120C, strain ndi1, hits give low values",1.01
same,normalized growth,"locus YMR058W, strain fet3, hits give low values",0.982
same,normalized growth,"locus YMR125W, strain sto1, hits give low values",0.958
same,normalized growth,"locus YMR129W, hits give low values",0.992
same,normalized growth,"locus YMR205C, strain PFK2, hits give low values",0.989
same,normalized growth,"locus YMR231W, strain pep5, hits give low values",0.983
same,normalized growth,"locus YNL071W, strain lat1, hits give low values",0.958
same,normalized growth,"locus YNL183C, strain NPR1, hits give low values",0.952
same,normalized growth,"locus YNL209W, strain ssb2, hits give low values",0.984
same,normalized growth,"locus YNL248C, strain rpa49, hits give low values",0.98
same,normalized growth,"locus YNL322C, strain KRE1 (second series), hits give low values",1.01
same,normalized growth,"locus YNR049C, strain mso1, hits give low values",0.993
same,normalized growth,"locus YOR001W, strain rrp6, hits give low values",0.944
same,normalized growth,"locus YOR070C, strain gyp1, hits give low values",0.992
same,normalized growth,"locus YOR080W, strain dia2, hits give low values",1
same,normalized growth,"locus YOR083W, strain WHI5, hits give low values",1.02
same,normalized growth,"locus YOR106W, strain vam3, hits give low values",0.977
same,normalized growth,"locus YOR231W, strain MKK1, hits give low values",0.977
same,normalized growth,"locus YOR265W, strain rbl2, hits give low values",0.979
same,normalized growth,"locus YOR270C, strain vph1, hits give low values",0.95
same,normalized growth,"locus YOR290C, strain snf2, hits give low values",1.03
same,normalized growth,"locus YPL051W, strain arl3, hits give low values",1.01
same,normalized growth,"locus YPL078C, strain atp4, hits give low values",1
same,normalized growth,"locus YPL106C, strain sse1, hits give low values",0.975
same,normalized growth,"locus YPL240C, strain hsp82, hits give low values",0.996
same,normalized growth,"locus YPL256C, strain CLN2, hits give low values",0.969
